Experimental data as given in the supplement of paper PMC6555819.

Tested on: VDR:RXRa (NR concentration 270 nM, RXRa partner concentration 90 nM)
Assay: PBM binding z-score (relative to random genomic background probes); higher = stronger binding; sequences stand for … in GC…GCGATTGACAGCGTAGAATGAAGG
Procedure: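 Protein-binding microarray (Agilent 4x180K custom design, double-stranded 60-nt probes: 5' GC cap, 34-nt variable region, 24-nt constant primer region; full probe sequence given). Purified or IVT nuclear receptor:RXRα heterodimers (3:1 NR:RXRα, mostly 270:90 nM) or homodimers were incubated for 1 h in PBS with 2% milk and no ligand, then detected with Alexa488 antibodies. Fluorescence from o1-orientation probes (~5 replicates averaged) was converted to z-scores against 500 random hg19 background probes. Variable regions are seed direct-repeat (DR0–DR5) sites, all their single-nucleotide variants and half-site ablations.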

| Sequence | PBM binding z-score |
| --- | --- |
| AGAACGAGGGCAATGCGTTGATAGCACGGGTGGC | 1.16 |
| ATACCAGGGTGATCGTGAGGTCGTTGATACTAAC | 3.22 |
| TCTGCTAGGTCCACGATGGTCAGCTAATCTGCTA | -0.304 |
| TTTAGTTGGTCACGGAGGTCACACACGACGGGTA | 6.05 |
| CGTCCAAGGTCAGAGAGGTCAGAGAATGCCGAGT | 7.59 |
| TCATATAGGTAATACAGGCGAAAGTCGGCATCTA | 0.97 |
| CGTCCAAGGGCAGAGAGGTCAGTGAATGCCGAGT | 5.05 |
| CCAGACAGGTTAGAAGGTAACTCAGCCTCGATTA | 0.114 |
| CCTCTGAGGACAACAGGAGGTCAGAGCTGCCAGA | 2.17 |
| GCTTACGGGTCAAAGGTTATACCATGAATAGAAT | 5.75 |
| ATCGAAAGGTCGATGGTGAGTATACCCACCCGAA | 1.78 |
| ACAGATAGGTGAGTGAAGGTAACTCAGCTGGACG | -0.335 |
| ATCGAAAGGTCGACGAGGCGAGTATACACCGTTT | 3.79 |
| GATACAGGTTCAAGGCCAGAGTACGCGTATTGAT | 3.41 |
| GCATATAGGTAATACAAGGTGAACGTCCGATTGT | 0.043 |
| ACAGACAGGTGATGAAGGTCACTCAGGCTATCAT | 4.67 |
| GCTGCTAGGTCAACTGATGGTCAGCTTAAGCTCG | 1.62 |
| TTTGCTAGGTCAGTTGGTCAGCTAACGAGCTGCC | 0.134 |
| ACTAGCAGGCTAAGTTTGGGTCACTCAAACAAAG | 0.216 |
| AGTCAAAGTTCAGGACGAGGTAACGTAGAGCACG | 2.91 |

| Sequence | PBM binding z-score |
| --- | --- |
| TCATAAAGGTAAAAGGTGAAAGTCGGTGTGGTAA | 1.89 |
| TGAATGCGGTTATAAGATCAGGGAACGTTGCAAA | -0.0836 |
| ATCGAAAGGTCGAAGTGAGTATAGAGAAAGGGAA | 2.7 |
| TCTCGGAGGACACGAAAGGTCATAGCTCGACATC | 4.71 |
| ATATGTACGTTAAGGGTCATTCAGGTTGGTTCGC | 5.64 |
| TTATATAGGTAAAGGTGAAAGTCGAACGATATGA | 1.07 |
| TATGCTAGGTCAACGATGGTCAGCTAATCTGCTA | 1.79 |
| CTCGAAAGGTCGTGCTCAGGCGAGTATACCAAAC | 2.96 |
| CGAACTAGGTCATTGACAGGACAGAGAATAGTAA | 2.18 |
| AATACTGGGTCATCGTAGGCCAGAGTACGCACAG | 2.49 |
| TCAGACAGGTGAAGGTAACTGAGGTACGCAGTCG | 0.737 |
| CCTAGTCGGTCAGGAGGTCACACACCGGATATGA | 3.97 |
| AGTCAACGTTCATCTAGGTAACGTAAGATATGCT | -0.0927 |
| ACTCGGAGGACAAAGGCCAGAGCTACGCCAGTGA | -0.667 |
| CAAACTAGGTCATCGGAAGGTCAAAGTCCGCATG | 5.72 |
| ATCTCTAGGTAAAGATAGTTCAATGAATGCAAAT | 1.61 |
| CATACAGGGTCAGCTAGACCAGAGTAGGGACGGC | 2.52 |
| CCTACTGGGGCAAAAAGGTCATTGATGCCGATAA | 5.42 |
| CAAACTAGGTCAAGGTCAAAGTCGGTTTGTGCCA | 5.23 |
| CCGACTGGGGCATAAGGTTACCATCAGCCAGCCC | -0.0341 |
